# Experimental data: PMC12136788
# Substitutions are numbered along the chain they refer to. Over roughly 5,800 sequences, “enrichment r” has its median near 0.54; the highest 2% begin near 16. Shown is part of a subset that was picked to be rich in the highest values.
# B1: chr14:95709946:95710881:-|three_prime_utr|ENSG00000100721|control|control|control (ssRNA)
# RNA: GGGAGUUCUACAGUCCGACGAUCUCUGGGAGGAAUGGACAGACAGAGGAUGAGCUCUACCCAGGGCCUGCAGGACCUGCCUGUAGCCCACUCUGCUCGCCUUAGCACUACCACUCCUGCCAAGGAGGAUUCCAUUUGGCAGAGCAACAGAGGAUUGAGCAUCA
# B2: chr5:138873012:138874556:-|CDS|ENSG00000146006|control|control|control (ssRNA)
# RNA: GGGAGUUCUACAGUCCGACGAUCUUUAUUAUUUUUAUAGUGUUCAUCUCCAGGAAGUGCUGCCCUCCCACUUUAAGAAGAAUUAGGCAGUGCUCAAUGGUUCAGAACCACAGGCAGCUCCGAUCCCAAACACGACUCCAUAUGCAACAGAGGAUUGAGCAUCA
# B3: chr5:72207278:72207408:+|3pUTR|ENSG00000131711|msi1_unk|total|mutant (ssRNA)
# RNA: GGGAGUUCUACAGUCCGACGAUCAGAGAACAAUGACCUCAUUUUAUUUUCUAUGUCCGUUAUUUAUUUCAAAAUUAACAUUUCCGUUGAUUUUUGUCUGAUAAGUCUAUGUUUUGCACUGCUAACUAUGAUGAGGGUUUAAAACAACAGAGGAUUGAGCAUCA
# B4: chr1:93866283:93869944:-|three_prime_utr|ENSG00000067334|control|control|control (ssRNA)
# RNA: GGGAGUUCUACAGUCCGACGAUCUUUAUUUACUUAUUAAAGACGUUUGGAAAACUAACACCAUCAUCUAAAUUAAUUUACCAUAGACUGGCCCUGUUCAUACAGGAAUUUGUAUUUGGAAAAAGUUGAUUUGAGAAUCGAUUACAACAGAGGAUUGAGCAUCA
# B5: chr16:30603633:30603734:-|3pUTR|ENSG00000156853|unk|total|mutant (ssRNA)
# RNA: GGGAGUUCUACAGUCCGACGAUCGUUAAGUACCACAUUCUCCUCUAAACCUUGCCUACGACAUGUUUAAUACUUCAUCUACACCGCAGCCCUUCAGAUAAUCACAACCACUUUGCCCCCAAGUUUUCAGGUUAAGCCGCAUGACAACAGAGGAUUGAGCAUCA
# B6: chr2:32224452:32224765:-|three_prime_utr|ENSG00000091106|control|control|control (ssRNA)
# RNA: GGGAGUUCUACAGUCCGACGAUCUCGUGUGAGCAGUGAUGGAUGGCUUGCCUUCAUGGGUGUAUUUGAGAAUCUUAAGCAAUUAGUGUUUUUUGACUUUAGUACUAAAGAAUUUCUACCUGAUCCAGCAUUAGUCAGAAAACUCAACAGAGGAUUGAGCAUCA
# B7: ENSG00000198589:be:win_6851|CDS|ENSG00000198589|bound_else_gene|NA|bound_elsewhere_windowed (ssRNA)
# RNA: GGGAGUUCUACAGUCCGACGAUCAAGUUCCAAAGUUUCACUAUGGUACUCAUUACUCAACUGCAAGUUUUGUUCUUGCAUGGCUGCUAAGAAUAGAACCCUUUACAACUUAUUUCCUAAAUUUGCAAGGAGGCAAAUUUGAUCCAACAGAGGAUUGAGCAUCA
# B8: chr9:15474029:15474130:-|CDS|ENSG00000164985|unk|FALSE|unique (ssRNA)
# RNA: GGGAGUUCUACAGUCCGACGAUCAAGAAAAGAGCCGGAUAAAAAAGAGGGGAAGAAAGAAGUUGAAUCAAAAAGGAAAAAUUUAGCUAAAACAGGGGUUACUUCAACCUCCGAUUCUGAAGAAGAAGGAGAUGAUCAAGAAGGCAACAGAGGAUUGAGCAUCA
# B9: chr12:57516587:57516808:-|three_prime_utr|ENSG00000175197|control|control|control (ssRNA)
# RNA: GGGAGUUCUACAGUCCGACGAUCCCCCCACUUGGGCCACACUACCCACCUUUCCCAGAAGUGGCUACUGACUACCCUCUCACUAGUGCCAAUGAUGUGACCCUCAAUCCCACAUACGCAGGGGGAAGGCUUGGAGUAGACAAACAACAGAGGAUUGAGCAUCA
# B10: chr5:132696315:132696416:-|3pUTR|ENSG00000131437|msi1|total|mutant (ssRNA)
# RNA: GGGAGUUCUACAGUCCGACGAUCGUUGUACUACUACUCUUCAAUUGUACUGUGCAGGGAAGUUGGGGGAACAGUUCAUACUACCGAGAGUUACAGUUCCGAUGUAUGUGUAAAUCGAUCCGCUAUUUAUCCAACUACUGUAUACAACAGAGGAUUGAGCAUCA
# B11: chr5:141515350:141515460:-|3pUTR|ENSG00000131504|msi1_unk|total|mutant (ssRNA)
# RNA: GGGAGUUCUACAGUCCGACGAUCCUCAGCUUUCCAUCCCCAGCCCGGAAGAAAGAAUGGCACUCUUGGGCUUGGCCCAGAAUCCGAGUUAUCCGAGCAAGAGAGAGCUCCGGAAGCAUGAGGGCAACUACCGUGAGGCCUUAUCAACAGAGGAUUGAGCAUCA
# B12: chr8:103332422:103332528:+|3pUTR|ENSG00000164930|msi1|total|mutant (ssRNA)
# RNA: GGGAGUUCUACAGUCCGACGAUCUUUUUUAACAUUCCGAAUAUUACAUUUUGUAUUAUACAGUACCUUUCUCAGACAUUUUGCCGAAUUCAUUUCGGCAGCUCACCCGGAUUUUGCUGAACAUUAAAAAGUGUGACCGCGAUACAACAGAGGAUUGAGCAUCA
# B13: chr8:6757792:6757893:+|3pUTR|ENSG00000155189|msi1|FALSE|unique (ssRNA)
# RNA: GGGAGUUCUACAGUCCGACGAUCAUUUAUUACAACUUGACAGCUCCAAGCUCUUAUUACUAAAGUAUUUAGUAUCUUGCAGCUAGUUAAUAUUUCAUCUUUUGCUUAUUUCUACAAGUCAGUGAAAUAAAUUGUAUUUAGGAACAACAGAGGAUUGAGCAUCA
# B14: chr5:138184526:138184629:+|CDS|ENSG00000112984|unk|FALSE|unique (ssRNA)
# RNA: GGGAGUUCUACAGUCCGACGAUCGUGCAUGCCCCACCUAUGCAACUGGGAUUCCCAUCCCUGCACUCGUUCAUCAAGGAACAUAGUCUUCAGGUAUCCCCCAGCUUAGAGAAAGGGGCUAAGGCAGACACAGGCCUUGAUGAUCAACAGAGGAUUGAGCAUCA
# B15: chr8:103332422:103332528:+|3pUTR|ENSG00000164930|msi1|FALSE|unique (ssRNA)
# RNA: B12 RNA with C36U, C37A, C83U, C84A, C106U, C107A, C136U, C137A
# B16: chr5:141515350:141515460:-|3pUTR|ENSG00000131504|msi1_unk|FALSE|overlapping (ssRNA)
# RNA: B11 RNA with C44U, C45A, C83U, C84A, C92U, C93A, C109U, C110A, C130U, C131A
# B17: chr8:42175261:42175472:-|3pUTR|ENSG00000104368|msi1|FALSE|unique (ssRNA)
# RNA: GGGAGUUCUACAGUCCGACGAUCGUAUUCCUUUUGUGUACAGUGUGUAAAGUGUAAAUCCUUUUUCUUUAUAAACUUUAGAGUAGCAUGAGAGAAUUGUAUCAUUUGAACAACUAGGCUUCAGCAUAUUUAUAGCAAUCCAUGCAACAGAGGAUUGAGCAUCA
# B18: chr7:80742675:80742739:-|3pUTR|ENSG00000075223|msi1_unk|FALSE|overlapping (ssRNA)
# RNA: GGGAGUUCUACAGUCCGACGAUCGUAGCUUGACAAUUCAGUGACUUAAUAUCUAUUCCAUUUGUAUUGUACAUAAAAUUUUCUAGAAAUACACUUUUUUCCAAAGUGUAAGUUUGUGAAUAGAUUUUAGCAUGAUGAAACUGUCAACAGAGGAUUGAGCAUCA
# B19: chr4:65323451:65323552:-|3pUTR|ENSG00000145242|msi1|total|mutant (ssRNA)
# RNA: GGGAGUUCUACAGUCCGACGAUCAUCAAGAAAAAGUACAAUACAGGGUGUAUAUUUAUUUUUUGUGUUAUAAAGUUUACUUUCCGUUGCUCUUCCCGAGAUUAUCCGGUAAUAAAUGUGUAUAUACUGUAUAAUUUGCAAUAUCAACAGAGGAUUGAGCAUCA
# B20: chr8:42175261:42175472:-|3pUTR|ENSG00000104368|msi1|total|mutant (ssRNA)
# RNA: B17 RNA with U78C, A79C, U83C, A84C, U114C, A115C, U132C, A133C
# B21: chr5:132696315:132696416:-|3pUTR|ENSG00000131437|msi1|FALSE|unique (ssRNA)
# RNA: B10 RNA with C83U, C84A, C98U, C99A, C119U, C120A
# Target: MSI1 full-length (mouse, UniProt Q61474 1-362)
# Sequence (Q61474 whole entry): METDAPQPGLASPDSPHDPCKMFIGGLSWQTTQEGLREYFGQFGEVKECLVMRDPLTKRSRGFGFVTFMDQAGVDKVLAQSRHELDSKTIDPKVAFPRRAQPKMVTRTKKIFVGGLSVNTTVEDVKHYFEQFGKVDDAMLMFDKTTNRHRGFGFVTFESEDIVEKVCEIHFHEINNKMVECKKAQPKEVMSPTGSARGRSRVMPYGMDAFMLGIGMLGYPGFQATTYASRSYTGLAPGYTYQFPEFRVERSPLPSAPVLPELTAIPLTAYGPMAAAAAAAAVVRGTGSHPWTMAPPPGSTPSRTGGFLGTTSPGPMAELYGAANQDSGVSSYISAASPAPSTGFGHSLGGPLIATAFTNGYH
# Assay: nsRBNS (natural sequence RNA bind-n-seq); RBNS binding buffer (assumed for nsRBNS): 25 mM Tris pH 7.5, 150 mM KCl, 3 mM MgCl2, 0.01% Triton X-100, 500 ug/ml BSA, 20 U/ml SUPERase-In, 4 C; UNK is unkempt and MSI1 is Musashi-1; names of the RNAs are library labels; protein concentration not given here; high values mean tight binding
row,Binder,binding signal
1,B1,0.347 enrichment R
2,B2,1.88 enrichment R
3,B3,0.411 enrichment R
4,B4,0.451 enrichment R
5,B5,1.38 enrichment R
6,B6,3.3 enrichment R
7,B7,0.297 enrichment R
8,B8,0.83 enrichment R
9,B9,0.549 enrichment R
10,B10,0.609 enrichment R
11,B11,0.337 enrichment R
12,B12,0.818 enrichment R
13,B13,1.46 enrichment R
14,B14,0.612 enrichment R
15,B15,51.5 enrichment R
16,B16,28.2 enrichment R
17,B17,33.5 enrichment R
18,B18,6.36 enrichment R
19,B19,1.51 enrichment R
20,B20,0.424 enrichment R
21,B21,19.9 enrichment R
